The campaign covered roughly 5,500 compounds. About 2,000 (36%) were called active. Another 18% or so got no clear call; they are omitted. Cut-off read from the data, not from the text of the source: active = normalized growth mostly below about 0.91 (no sharp cut-off); inconclusive = no clear call, values can overlap the other calls; inactive = mostly above about 0.92. The list shows a part of the results.
Experiment: chemical genetic growth profiling, strain panel (AID 1159580);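 note: tested at 20 µM; growth read once vehicle control cultures reached saturation at 30 °C; 1 = growth at the plate median or of vehicle wells; lower values mean less growth of the strain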
Settings: growth OD

Measured: normalized growth

O=[N+]([O-])c1cc([As](=O)(O)O)ccc1O
inactive: S. cerevisiae deletion strains, locus YJR075W, strain HOC1, active compounds read low 1 | S. cerevisiae deletion strains, locus YKL009W, strain mrt4, active compounds read low 0.986 | S. cerevisiae deletion strains, locus YKL068W, active compounds read low 0.96 | S. cerevisiae deletion strains, locus YKL160W, strain elf1, active compounds read low 0.959 | S. cerevisiae deletion strains, locus YKL190W, strain CNB1, active compounds read low 0.983 | S. cerevisiae deletion strains, locus YKR091W, strain srl3, active compounds read low 0.975 | S. cerevisiae deletion strains, locus YLL001W, strain dnm1, active compounds read low 0.936 | S. cerevisiae deletion strains, locus YLL026W, active compounds read low 0.97 | S. cerevisiae deletion strains, locus YLL041C, strain sdh2, active compounds read low 0.965 | S. cerevisiae deletion strains, locus YLR027C, strain aat2, active compounds read low 0.97 | S. cerevisiae deletion strains, locus YLR039C, strain RIC1, active compounds read low 1.01 | S. cerevisiae deletion strains, locus YLR058C, strain SHM2, active compounds read low 0.998 | S. cerevisiae deletion strains, locus YLR113W, strain HOG1, active compounds read low 1.02 | S. cerevisiae deletion strains, locus YLR221C, strain rsa3, active compounds read low 1 | S. cerevisiae deletion strains, locus YLR258W, strain gsy2, active compounds read low 0.975 | S. cerevisiae deletion strains, locus YLR262C, strain YPT6 (second series), active compounds read low 0.948 | S. cerevisiae deletion strains, locus YLR262C, strain YPT6, active compounds read low 1.02 | S. cerevisiae deletion strains, locus YLR320W, strain mms22, active compounds read low 0.984 | S. cerevisiae deletion strains, locus YLR330W, strain CHS5, active compounds read low 0.988 | S. cerevisiae deletion strains, locus YLR342W, strain FKS1 (second series), active compounds read low 1.07 | S. cerevisiae deletion strains, locus YLR342W, strain FKS1, active compounds read low 0.978 | S. cerevisiae deletion strains, locus YLR357W, strain rsc2, active compounds read low 0.92 | S. cerevisiae deletion strains, locus YLR370C, strain arc18, active compounds read low 0.957 | S. cerevisiae deletion strains, locus YLR384C, strain iki3, active compounds read low 0.938 | S. cerevisiae deletion strains, locus YML016C, strain PPZ1, active compounds read low 0.988 | S. cerevisiae deletion strains, locus YML032C, strain rad52, active compounds read low 0.929 | S. cerevisiae deletion strains, locus YML120C, strain ndi1, active compounds read low 0.969 | S. cerevisiae deletion strains, locus YMR058W, strain fet3, active compounds read low 0.977 | S. cerevisiae deletion strains, locus YMR125W, strain sto1, active compounds read low 0.943 | S. cerevisiae deletion strains, locus YMR129W, active compounds read low 0.981 | S. cerevisiae deletion strains, locus YMR205C, strain PFK2, active compounds read low 0.983 | S. cerevisiae deletion strains, locus YMR231W, strain pep5, active compounds read low 0.951 | S. cerevisiae deletion strains, locus YMR263W, strain SAP30, active compounds read low 0.99 | S. cerevisiae deletion strains, locus YMR307W, strain GAS1, active compounds read low 1.05 | S. cerevisiae deletion strains, locus YNL067W, strain RPL9B, active compounds read low 0.991 | S. cerevisiae deletion strains, locus YNL071W, strain lat1, active compounds read low 0.973 | S. cerevisiae deletion strains, locus YNL128W, strain TEP1, active compounds read low 0.976 | S. cerevisiae deletion strains, locus YNL153C, strain GIM3, active compounds read low 0.958 | S. cerevisiae deletion strains, locus YNL183C, strain NPR1, active compounds read low 0.971 | S. cerevisiae deletion strains, locus YNL209W, strain ssb2, active compounds read low 0.974 | S. cerevisiae deletion strains, locus YNL233W, strain BNI4, active compounds read low 1.01 | S. cerevisiae deletion strains, locus YNL248C, strain rpa49, active compounds read low 0.918 | S. cerevisiae deletion strains, locus YNL250W, strain rad50, active compounds read low 0.93 | S. cerevisiae deletion strains, locus YNL322C, strain KRE1 (second series), active compounds read low 0.974 | S. cerevisiae deletion strains, locus YNL322C, strain KRE1, active compounds read low 0.991 | S. cerevisiae deletion strains, locus YNR049C, strain mso1, active compounds read low 0.945 | S. cerevisiae deletion strains, locus YNR052C, strain pop2, active compounds read low 1.03 | S. cerevisiae deletion strains, locus YOL006C, strain TOP1, active compounds read low 1.06 | S. cerevisiae deletion strains, locus YOL012C, strain htz1 0.214 | S. cerevisiae deletion strains, locus YOL147C, strain pex11, active compounds read low 0.987 | S. cerevisiae deletion strains, locus YOR001W, strain rrp6, active compounds read low 0.965 | S. cerevisiae deletion strains, locus YOR061W, strain CKA2, active compounds read low 0.991 | S. cerevisiae deletion strains, locus YOR069W, strain VPS5, active compounds read low 0.989 | S. cerevisiae deletion strains, locus YOR070C, strain gyp1, active compounds read low 0.965 | S. cerevisiae deletion strains, locus YOR080W, strain dia2, active compounds read low 0.961 | S. cerevisiae deletion strains, locus YOR083W, strain WHI5, active compounds read low 0.975 | S. cerevisiae deletion strains, locus YOR106W, strain vam3, active compounds read low 0.96 | S. cerevisiae deletion strains, locus YOR144C, strain elg1, active compounds read low 0.996 | S. cerevisiae deletion strains, locus YOR231W, strain MKK1, active compounds read low 1.03 | S. cerevisiae deletion strains, locus YOR265W, strain rbl2, active compounds read low 0.968 | S. cerevisiae deletion strains, locus YOR270C, strain vph1, active compounds read low 0.952 | S. cerevisiae deletion strains, locus YOR290C, strain snf2, active compounds read low 0.993 | S. cerevisiae deletion strains, locus YPL051W, strain arl3, active compounds read low 0.967 | S. cerevisiae deletion strains, locus YPL055C, strain LGE1, active compounds read low 0.946 | S. cerevisiae deletion strains, locus YPL078C, strain atp4, active compounds read low 0.951 | S. cerevisiae deletion strains, locus YPL106C, strain sse1, active compounds read low 0.982 | S. cerevisiae deletion strains, locus YPL240C, strain hsp82, active compounds read low 0.949 | S. cerevisiae deletion strains, locus YPL241C, strain CIN2, active compounds read low 0.995 | S. cerevisiae deletion strains, locus YPL256C, strain CLN2, active compounds read low 1.08 | S. cerevisiae deletion strains, locus YPR141C, strain kar3, active compounds read low 1 | S. cerevisiae strains, strain wild type, active compounds read low 0.997
active: S. cerevisiae deletion strains, locus YKL085W, strain MDH1 (second series), active compounds read low 0.484 | S. cerevisiae deletion strains, locus YKL085W, strain MDH1, active compounds read low 0.484 | S. cerevisiae deletion strains, locus YKR001C, strain vps1, active compounds read low 0.232 | S. cerevisiae deletion strains, locus YLR102C, strain apc9, active compounds read low 0.243 | S. cerevisiae deletion strains, locus YLR268W, strain sec22, active compounds read low 0.12 | S. cerevisiae deletion strains, locus YLR371W, strain rom2, active compounds read low 0.152 | S. cerevisiae deletion strains, locus YLR418C, strain cdc73, active compounds read low 0.146 | S. cerevisiae deletion strains, locus YML124C, strain tub3, active compounds read low 0.329 | S. cerevisiae deletion strains, locus YMR078C, strain ctf18, active compounds read low 0.548 | S. cerevisiae deletion strains, locus YMR223W, strain ubp8, active compounds read low 0.129 | S. cerevisiae deletion strains, locus YNL271C, strain bni1, active compounds read low 0.532 | S. cerevisiae deletion strains, locus YNL298W, strain CLA4, active compounds read low 0.877 | S. cerevisiae deletion strains, locus YNL307C, strain MCK1, active compounds read low 0.0701 | S. cerevisiae deletion strains, locus YOR136W, strain idh2, active compounds read low 0.147 | S. cerevisiae deletion strains, locus YOR184W, strain ser1, active compounds read low 0.0809 | S. cerevisiae deletion strains, locus YOR316C, strain cot1, active compounds read low 0.171 | S. cerevisiae deletion strains, locus YPR119W, strain clb2, active compounds read low 0.288 | S. cerevisiae deletion strains, locus YPR163C, strain tif3, active compounds read low 0.0934 | S. cerevisiae deletion strains, locus YPR167C, strain met16, active compounds read low 0.152 | S. cerevisiae deletion strains, strain wtn01, active compounds read low 0.0828
